About 83,000 compounds went through this panel and 20% of them were active in at least one assay; those are over-represented in the sample as a whole.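 Method: cells in 96-well plates; compound added at one concentration; 48 h incubation; percent growth measured; values under 10 scored active.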 Unmarked numbers belong to inactive results. Activity calls are given as the source filed them.
The compounds below were run on HL-60(TB) leukemia (assay: NCI-60 one-dose screen, 48 h (100 = growth as untreated, 0 = no growth, -100 = all killed)). Conditions: 10 µM unless noted.
With `COc1cc(-c2nc3ccccc3[nH]2)ccc1OCC(=O)N=Nc1c(O)[nH]c2ccc(Cl)cc12` the growth was -30.8% (active).
In the case of `COc1ccc(-c2nnc(NC(=O)CN3CCN(c4cc5c(cc4F)c(=O)c(C(=O)O)cn5C4CC4)CC3)s2)cc1OC`, the growth is reported as 111%.
For `CCc1nc2ccc(Cc3ccc(C(=O)NO)cc3)cc2c(=O)n1CCc1ccccc1`, the growth was -20.3% (active).
In the case of `CCN(CC)c1ccc2nc3ccc(N=Nc4ccc(N(C)C)cc4)cc3[n+](-c3ccccc3)c2c1`, the growth is reported as -32.2% (active).
Compound `CCOC(=O)[C@@H](Cc1ccccc1)NC(=O)c1[nH]c2ccc(Cl)cc2c(=O)c1C` has a growth of 104%.
`Nc1ccn(Cc2nnc(CCC(=O)c3nc4ccccc4[nH]3)o2)c(=O)n1` gave a growth of 80.5%.
With `COc1cc(/C=C/C(=O)c2cccc(-n3cc(-c4ccc(Cl)cc4)[nH]c3=O)c2)cc(OC)c1OC` the growth was 62.7%.
With `CC(C)(C)n1cc(-c2ccnc(NCCCNS(=O)(=O)c3ccc(C(F)(F)F)cc3)c2)c(-c2cccc(F)c2)n1` the growth was 94.6%.
In the case of `Oc1ccccc1C=NCC1CCC(CN=Cc2ccccc2O)CC1` (centres undefined), the growth is reported as 123%.
In the case of `CCN(CCC#N)c1ccccc1`, the growth is reported as 98.1%.
For `O=C(O)/C(=C/c1ccc(O)cc1)c1ccccc1`, the growth was 96%.
`C=CCn1c2ccccc2c2c3c(c4c5ccccc5n(CC=C)c4c21)C(=O)N(O)C3=O` was tested, and the growth was -39.5% (active).
`C=CC(=O)Nc1cccc(C)c1Nc1cc(-c2cccnc2Cc2c(C)c(OC)cc(OC)c2C)ncn1` was tested, and the growth was -23% (active).
With `O=C(Nc1ccc(Oc2ccc(NC(=O)Nc3ccccc3Cl)cc2)cc1)Nc1ccccc1Cl` the growth was 51.7%.

Reference: PubChem BioAssay (NCI)
